In the supplement of paper PMC10849652:
About 7,900 targets were measured; listed, in parts, are those with a hit and a random draw of the rest. About 0.6% of all pairs of compound and target were hits. Values without a mark were called inactive.

Legend:
Experiment in all cases: log2 fold change, soluble protein after heating vs DMSO (PISA); higher = thermal stabilisation; K562 cells, 10 uM, 30 min; active = over 0.2 and 3.5 SD of the protein, either way, in both replicates (recomputed)
[1] = compound: C#Cc1cccc(Nc2ncnc3cc(OCCOC)c(OCCOC)cc23)c1 [erlotinib]
How it was run: (§1)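 Values are thermal stability changes relative to control samples and are taken from duplicates. They are stated as log2 fold changes. Before quantification by TMTpro 16plex LC-MS/MS with equalised channel sums, K562 cells at 2×10^6 cells/mL were treated with 10 μM compound for 30 min, heated in aliquots for 3 min across 48°C-58°C, pooled, extracted in PBS with 0.5% NP-40 at 4°C, and centrifuged at 21,000xg for 90 min to give the soluble supernatant.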

[2] = compound: C/C(=N\NC(=O)C1=CC(=CC=C1)S(=O)(=O)N2CCOCC2)/C3=C(C=CC(=C3)Cl)O
How it was run: as §1

[3] = compound: C1=CC(=C(C=C1Cl)C2=NC3=NC=CN=C3C(=N2)NC4=CC=NC=C4)F
How it was run: as §1

[4] = compound: C1=CC(=CC=C1C2=NC3=C(N2)C=C(C=C3)C(=O)N)OC4=CC=C(C=C4)Cl
How it was run: as §1

[5] = compound: C1=CC2=C(C=CC(=C2)/C=C\3/C(=O)NC(=NCC4=CC=CS4)S3)N=C1
How it was run: as §1

[6] = compound: C1=CC2=NC=CN=C2C=C1/C=C/3\C(=O)NC(=O)S3
How it was run: as §1

[7] = compound: C1=CC=C(C=C1)C2=NC(=C(N2)C3=CC=NC=C3)C4=CC(=C(C=C4)Cl)O
How it was run: as §1

[8] = compound: C1=CC=C2C(=C1)C3=NNC4=CC=CC(=C43)C2=O
How it was run: as §1

[9] = compound: C1CCN(C1)C(=O)NC2=CC=CC(=C2)NC3=NC=C(C(=N3)NCCC4=CN=CN4)Br
How it was run: as §1

[10] = compound: C1CN(CCC1(CC2=CC=C(C=C2)Cl)N)C3=NC=NC4=C3C=CN4
How it was run: as §1

[11] = compound: C1COCCN1CCN2C3=CC=CC=C3N=C2NC(=O)C4=CC(=CC=C4)[N+](=O)[O-] [IRAK-1-4 Inhibitor I]
How it was run: as §1

[12] = compound: C=CC(=O)N1CCC[C@@H](n2nc(-c3ccc(Oc4ccccc4)cc3)c3c(N)ncnc32)C1 [ibrutinib]
How it was run: as §1

[13] = compound: CC(=O)c1cnc2ccc(-c3cc(Cl)c(O)c(Cl)c3)nc2c1N[C@H]1CC[C@H](CN(C)C)CC1
How it was run: as §1

[14] = compound: CC(C)(C)Cn1c(N)nc2ccc(-c3[nH]c(C(C)(C)C)nc3-c3ccc(F)cc3)nc21 [ralimetinib]
How it was run: as §1

[15] = compound: CC(C)(O)CC(=O)NCCn1ccc2ncnc(Nc3ccc(Oc4cccc(C(F)(F)F)c4)c(Cl)c3)c21
How it was run: as §1

[16] = compound: CC(C)C1=C2N=C(C=C(N2N=C1)NCC3=CC=CC=C3)NCCCCCCN
How it was run: as §1

[17] = compound: CC(C)C[C@@H](C=O)NC(=O)[C@H](CC(C)C)NC(=O)[C@H](CC(C)C)NC(=O)OCc1ccccc1
How it was run: as §1

[18] = compound: CC(C)N(C[C@H]1O[C@@H](n2cnc3c(N)ncnc32)[C@H](O)[C@@H]1O)[C@H]1C[C@@H](CCc2nc3cc(C(C)(C)C)ccc3[nH]2)C1 [pinometostat]
How it was run: as §1

[19] = compound: CC1=C(C(CC(=O)N1)C2=CC=C(C=C2)C(F)(F)F)C(=O)NC3=C(C=C4C(=C3)C=NN4)F
How it was run: as §1

[20] = compound: CC1=C(C2=C(C=C1)C(=O)C3=CC=CC=C3N2CCCN)C
How it was run: as §1

UniProt Q6P9B6, sequence (Q6P9B6 whole entry, looked up): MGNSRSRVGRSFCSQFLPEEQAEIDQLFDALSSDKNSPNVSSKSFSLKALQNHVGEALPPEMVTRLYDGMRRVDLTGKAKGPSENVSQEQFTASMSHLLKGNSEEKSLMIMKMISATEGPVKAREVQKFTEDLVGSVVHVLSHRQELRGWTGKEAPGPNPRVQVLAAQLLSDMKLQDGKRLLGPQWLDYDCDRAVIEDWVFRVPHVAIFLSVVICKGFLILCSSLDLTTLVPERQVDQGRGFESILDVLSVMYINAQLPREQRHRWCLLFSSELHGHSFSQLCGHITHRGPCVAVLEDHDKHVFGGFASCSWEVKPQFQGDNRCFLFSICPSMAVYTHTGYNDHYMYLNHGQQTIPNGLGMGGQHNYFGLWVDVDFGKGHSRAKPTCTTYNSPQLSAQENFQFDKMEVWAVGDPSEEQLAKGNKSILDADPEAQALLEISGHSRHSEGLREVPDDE
UniProt P27816, sequence (P27816 whole entry, looked up): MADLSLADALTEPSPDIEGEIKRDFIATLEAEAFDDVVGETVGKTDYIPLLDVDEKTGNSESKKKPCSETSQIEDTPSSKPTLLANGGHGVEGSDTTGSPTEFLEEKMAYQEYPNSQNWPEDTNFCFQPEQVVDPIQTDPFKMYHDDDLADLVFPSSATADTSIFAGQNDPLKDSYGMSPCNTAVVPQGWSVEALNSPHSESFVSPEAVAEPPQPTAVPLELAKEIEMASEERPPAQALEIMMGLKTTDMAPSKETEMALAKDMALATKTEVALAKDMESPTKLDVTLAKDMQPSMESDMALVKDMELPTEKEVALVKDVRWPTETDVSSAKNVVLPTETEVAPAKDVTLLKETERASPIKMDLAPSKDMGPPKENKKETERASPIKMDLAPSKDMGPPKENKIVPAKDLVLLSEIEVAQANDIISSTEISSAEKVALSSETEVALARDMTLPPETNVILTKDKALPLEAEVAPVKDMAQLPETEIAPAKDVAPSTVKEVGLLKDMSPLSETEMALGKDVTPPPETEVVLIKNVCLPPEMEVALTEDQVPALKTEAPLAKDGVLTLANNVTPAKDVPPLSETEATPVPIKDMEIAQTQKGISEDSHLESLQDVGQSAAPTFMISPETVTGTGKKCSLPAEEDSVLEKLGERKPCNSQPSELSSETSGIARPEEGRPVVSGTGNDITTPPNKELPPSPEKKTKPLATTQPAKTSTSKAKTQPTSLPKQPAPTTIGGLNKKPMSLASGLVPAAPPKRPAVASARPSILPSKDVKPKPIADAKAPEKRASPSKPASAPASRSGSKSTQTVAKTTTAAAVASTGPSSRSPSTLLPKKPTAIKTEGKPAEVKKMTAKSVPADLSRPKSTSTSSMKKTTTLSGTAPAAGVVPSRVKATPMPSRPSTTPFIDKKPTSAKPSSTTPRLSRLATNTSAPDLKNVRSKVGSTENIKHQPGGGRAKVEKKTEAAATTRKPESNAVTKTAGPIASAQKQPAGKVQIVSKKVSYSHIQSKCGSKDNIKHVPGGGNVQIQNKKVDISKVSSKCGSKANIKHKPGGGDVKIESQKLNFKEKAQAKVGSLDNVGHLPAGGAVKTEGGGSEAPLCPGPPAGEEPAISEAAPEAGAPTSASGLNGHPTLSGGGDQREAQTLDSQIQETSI
UniProt Q9C0E8, sequence (Q9C0E8 whole entry, looked up): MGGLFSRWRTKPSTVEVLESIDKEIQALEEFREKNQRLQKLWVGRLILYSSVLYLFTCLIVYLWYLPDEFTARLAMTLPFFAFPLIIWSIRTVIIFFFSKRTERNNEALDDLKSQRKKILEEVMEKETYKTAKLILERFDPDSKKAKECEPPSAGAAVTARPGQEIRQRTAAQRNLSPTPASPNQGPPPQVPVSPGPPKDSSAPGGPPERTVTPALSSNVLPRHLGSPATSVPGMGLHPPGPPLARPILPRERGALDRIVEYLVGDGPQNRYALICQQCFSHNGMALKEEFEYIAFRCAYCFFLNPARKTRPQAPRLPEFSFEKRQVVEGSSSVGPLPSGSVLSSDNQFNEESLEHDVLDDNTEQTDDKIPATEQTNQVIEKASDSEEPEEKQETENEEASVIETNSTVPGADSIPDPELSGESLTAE
UniProt P27448, sequence (P27448 whole entry, looked up): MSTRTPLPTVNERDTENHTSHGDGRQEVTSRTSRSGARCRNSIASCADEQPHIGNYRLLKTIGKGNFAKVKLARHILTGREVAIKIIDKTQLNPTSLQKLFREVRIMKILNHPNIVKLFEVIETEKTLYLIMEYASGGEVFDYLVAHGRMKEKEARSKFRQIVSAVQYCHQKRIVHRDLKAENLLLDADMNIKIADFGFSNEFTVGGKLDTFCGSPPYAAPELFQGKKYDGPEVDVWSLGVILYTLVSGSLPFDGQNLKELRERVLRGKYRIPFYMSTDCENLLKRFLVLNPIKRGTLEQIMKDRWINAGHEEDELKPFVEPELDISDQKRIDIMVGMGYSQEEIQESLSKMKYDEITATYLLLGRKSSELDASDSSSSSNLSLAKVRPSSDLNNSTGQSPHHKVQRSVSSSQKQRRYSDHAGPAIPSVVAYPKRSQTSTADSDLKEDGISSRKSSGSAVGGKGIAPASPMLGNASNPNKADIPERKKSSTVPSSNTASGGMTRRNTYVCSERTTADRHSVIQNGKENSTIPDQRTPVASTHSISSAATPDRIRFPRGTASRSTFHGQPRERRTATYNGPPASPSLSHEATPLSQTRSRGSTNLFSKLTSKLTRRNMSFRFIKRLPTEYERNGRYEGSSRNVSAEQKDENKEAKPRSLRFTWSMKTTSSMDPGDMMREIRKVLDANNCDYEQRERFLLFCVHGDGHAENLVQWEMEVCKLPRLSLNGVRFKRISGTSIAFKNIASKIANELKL
UniProt Q32MZ4, sequence (Q32MZ4 whole entry, looked up): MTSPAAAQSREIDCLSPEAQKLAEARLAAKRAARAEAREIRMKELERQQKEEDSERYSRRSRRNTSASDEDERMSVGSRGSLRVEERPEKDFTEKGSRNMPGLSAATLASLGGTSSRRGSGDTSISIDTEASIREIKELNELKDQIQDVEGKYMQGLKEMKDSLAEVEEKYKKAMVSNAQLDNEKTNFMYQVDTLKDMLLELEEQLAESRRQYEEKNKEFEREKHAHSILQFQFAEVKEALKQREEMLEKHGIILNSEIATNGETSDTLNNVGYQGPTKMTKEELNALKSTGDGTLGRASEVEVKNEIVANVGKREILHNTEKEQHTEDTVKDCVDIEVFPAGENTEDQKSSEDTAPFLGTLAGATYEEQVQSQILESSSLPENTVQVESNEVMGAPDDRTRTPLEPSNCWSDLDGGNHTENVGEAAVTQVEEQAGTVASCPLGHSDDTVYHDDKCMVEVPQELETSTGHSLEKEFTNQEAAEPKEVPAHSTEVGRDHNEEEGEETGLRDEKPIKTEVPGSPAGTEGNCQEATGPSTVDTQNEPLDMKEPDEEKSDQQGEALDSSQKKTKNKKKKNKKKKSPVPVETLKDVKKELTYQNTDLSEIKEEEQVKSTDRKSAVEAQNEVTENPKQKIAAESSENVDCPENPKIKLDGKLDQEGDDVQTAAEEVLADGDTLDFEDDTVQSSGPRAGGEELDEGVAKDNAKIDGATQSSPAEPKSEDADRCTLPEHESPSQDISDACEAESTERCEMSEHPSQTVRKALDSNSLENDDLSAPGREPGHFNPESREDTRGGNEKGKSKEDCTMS
UniProt Q14624, sequence (Q14624 whole entry, looked up): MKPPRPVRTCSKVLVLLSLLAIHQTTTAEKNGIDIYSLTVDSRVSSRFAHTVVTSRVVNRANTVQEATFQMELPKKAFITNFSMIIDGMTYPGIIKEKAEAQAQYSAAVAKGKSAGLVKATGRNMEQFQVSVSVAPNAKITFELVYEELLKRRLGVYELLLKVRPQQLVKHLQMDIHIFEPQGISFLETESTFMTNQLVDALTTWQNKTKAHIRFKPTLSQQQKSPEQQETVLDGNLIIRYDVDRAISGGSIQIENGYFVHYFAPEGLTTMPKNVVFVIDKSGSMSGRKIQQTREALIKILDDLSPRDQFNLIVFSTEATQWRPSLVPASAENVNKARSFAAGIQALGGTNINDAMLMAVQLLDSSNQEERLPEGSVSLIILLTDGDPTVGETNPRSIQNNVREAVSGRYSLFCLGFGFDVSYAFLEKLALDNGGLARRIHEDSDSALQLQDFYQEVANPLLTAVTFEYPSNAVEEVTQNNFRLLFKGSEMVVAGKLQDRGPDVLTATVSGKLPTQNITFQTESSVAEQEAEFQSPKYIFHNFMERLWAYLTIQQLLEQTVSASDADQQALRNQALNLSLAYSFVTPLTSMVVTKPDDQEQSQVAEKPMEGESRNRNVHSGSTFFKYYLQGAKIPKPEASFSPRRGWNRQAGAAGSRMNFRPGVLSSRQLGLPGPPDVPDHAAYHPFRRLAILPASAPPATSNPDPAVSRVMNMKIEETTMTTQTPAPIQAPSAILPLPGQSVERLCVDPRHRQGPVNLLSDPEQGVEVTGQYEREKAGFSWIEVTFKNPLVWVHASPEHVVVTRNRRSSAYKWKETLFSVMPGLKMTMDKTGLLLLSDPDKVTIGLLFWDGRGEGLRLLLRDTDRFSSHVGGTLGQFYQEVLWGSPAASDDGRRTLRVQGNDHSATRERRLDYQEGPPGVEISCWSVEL
UniProt Q8IW41, sequence (Q8IW41 whole entry, looked up): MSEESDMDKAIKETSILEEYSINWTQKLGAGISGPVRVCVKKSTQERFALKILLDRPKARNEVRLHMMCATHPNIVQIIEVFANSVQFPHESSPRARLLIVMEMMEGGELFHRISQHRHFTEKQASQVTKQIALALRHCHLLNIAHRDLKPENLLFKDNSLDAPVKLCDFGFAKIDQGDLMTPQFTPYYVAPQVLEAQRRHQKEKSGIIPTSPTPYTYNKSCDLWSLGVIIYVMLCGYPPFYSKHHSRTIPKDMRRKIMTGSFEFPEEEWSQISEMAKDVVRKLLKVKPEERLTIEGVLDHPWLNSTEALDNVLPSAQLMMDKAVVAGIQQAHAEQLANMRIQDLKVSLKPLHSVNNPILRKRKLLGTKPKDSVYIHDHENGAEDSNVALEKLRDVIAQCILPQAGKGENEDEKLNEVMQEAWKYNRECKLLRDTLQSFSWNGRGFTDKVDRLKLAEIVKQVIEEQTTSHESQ

Target | log2 fold change [1] | log2 fold change [2] | log2 fold change [3] | log2 fold change [4] | log2 fold change [5] | log2 fold change [6] | log2 fold change [7] | log2 fold change [8] | log2 fold change [9] | log2 fold change [10] | log2 fold change [11] | log2 fold change [12] | log2 fold change [13] | log2 fold change [14] | log2 fold change [15] | log2 fold change [16] | log2 fold change [17] | log2 fold change [18] | log2 fold change [19] | log2 fold change [20]
ILK (UniProt Q13418) | 0 | -0.119 | -0.086 | 0.016 | 0.091 | 0.002 | -0.056 | -0.056 | 0.068 | 0.008 | 0.029 | 0.004 | -0.029 | 0.027 | -0.081 | -0.094 | 0.128 | 0.083 | -0.005 | 0.01
MEAK7 (UniProt Q6P9B6) | 0.015 | -0.005 | 0.023 | 0.054 | 0.069 | 0.014 | -0.062 | 0.092 | -0.042 | -0.017 | 0.015 | -0.041 | -0.093 | 0.078 | -0.018 | -0.2 | 0.079 | 0.037 | -0.004 | 0.033
LRRFIP1 (UniProt Q32MZ4) | 0.072 | -0.045 | -0.027 | 0.018 | -0.01 | 0.052 | -0.024 | -0.042 | 0.056 | 0.041 | 0.014 | 0.019 | 0.027 | -0.003 | 0.063 | 0.084 | 0.011 | 0 | 0 | -0.043
LBR (UniProt Q14739) | 0.009 | 0.122 | 0.043 | -0.016 | 0.029 | 0.034 | 0.059 | -0.002 | 0.037 | 0.21 | -0.044 | -0.092 | 0.038 | -0.001 | -0.211 | -0.168 | -0.083 | 0.211 | -0.036 | 0.188
MAD2L1 (UniProt Q13257) | -0.01 | 0.056 | 0.029 | -0.052 | 0.033 | 0.056 | -0.009 | 0.007 | 0.01 | -0.032 | 0 | -0.095 | 0.008 | -0.004 | -0.057 | -0.112 | -0.018 | 0.031 | -0.004 | -0.033
MAPKAPK5 (UniProt Q8IW41) | 0.249 (active) | -0.249 | 0.024 | -0.087 | 0.019 | 0.052 | 0.043 | 0.025 | -0.033 | 0.012 | 0.029 | -0.003 | 0.052 | 0.029 | -0.139 | 0.218 | 0.055 | -0.042 | -0.161 | 0.002
MAP4 (UniProt P27816) | 0.003 | -0.041 | 0.006 | -0.009 | -0.039 | 0.011 | -0.007 | -0.02 | -0.025 | 0.015 | 0.003 | 0 | 0.012 | 0.025 | 0.012 | 0.076 | 0.019 | 0.001 | 0.006 | 0.08
ITPRIP (UniProt Q8IWB1) | 0.012 | -0.086 | 0.052 | 0.034 | -0.05 | 0.01 | -0.085 | -0.094 | -0.02 | 0.012 | -0.063 | 0.059 | -0.013 | 0.005 | 0.007 | -0.074 | 0.082 | -0.005 | -0.001 | 0.022
ITIH4 (UniProt Q14624) | -0.026 | -0.072 | 0.029 | 0.091 | 0.143 | -0.039 | 0.061 | -0.06 | -0.009 | 0.079 | 0.043 | 0.147 | 0.041 | -0.044 | 0.17 | 0.045 | -0.113 | -0.117 | 0.251 | -0.148
MARK3 (UniProt P27448) | 0.009 | 0.116 | -0.031 | 0.014 | 0 | 0.008 | -0.032 | -0.578 (active) | -0.221 | -0.208 | -0.071 | -0.026 | -2.03 (active) | 0.014 | -0.035 | -0.171 | 0.084 | 0.156 | 0.136 | 0.026
LEMD2 (UniProt Q8NC56) | 0.04 | 0.007 | -0.054 | -0.002 | 0.11 | 0.001 | 0.042 | 0.008 | -0.016 | 0.046 | 0.015 | 0.082 | -0.066 | -0.02 | -0.024 | -0.63 (active) | 0.022 | -0.014 | -0.051 | 0.131
MDN1 (UniProt Q9NU22) | 0.063 | 0.11 | 0.02 | -0.025 | 0.144 | 0.037 | 0.02 | -0.022 | -0.025 | 0 | -0.011 | -0.046 | -0.126 | -0.015 | -0.24 | -0.22 | -0.029 | -0.009 | 0.006 | 0.005
LTO1 (UniProt Q8WV07) | -0.095 | 0.072 | 0.032 | 0.059 | 0.002 | 0.089 | -0.035 | -0.052 | -0.032 | 0.169 | -0.028 | 0.037 | 0.061 | 0.028 | 0.011 | -0.017 | 0 | -0.028 | 0.04 | 0.041
ILVBL (UniProt A1L0T0) | 0.027 | 0.092 | -0.035 | -0.02 | 0.178 | -0.03 | 0.009 | -0.026 | 0.014 | 0.095 | 0.073 | 0.048 | -0.027 | -0.075 | -0.053 | 0.058 | -0.018 | 0.066 | -0.013 | 0.025
LNPK (UniProt Q9C0E8) | 0.011 | -0.028 | 0.05 | 0 | -0.018 | 0.058 | 0 | -0.02 | 0.007 | 0.089 | 0.041 | 0.013 | 0.004 | -0.019 | 0.016 | 0.05 | -0.011 | -0.01 | 0.016 | -0.035
IWS1 (UniProt Q96ST2) | 0.029 | 0.029 | 0.091 | 0 | -0.033 | 0.022 | -0.013 | -0.077 | -0.067 | -0.033 | -0.026 | -0.027 | 0.492 (active) | -0.04 | -0.09 | 0.166 | -0.04 | 0.014 | -0.044 | -0.301 (active)
